Assay results from PubChem BioAssay (NCI).
Several values for one entry are separate records, joined by “and”; a condition that tells them apart may be missing. Equal values may be shown once. About 83,000 compounds went through this panel and 20% of them were active in at least one assay; those are over-represented in the sample as a whole.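 How to read the values: 0–100, growth inhibition (40 = 60% inhibited); 0, no net growth; -100 to 0, cell death (-40 = 40% of starting cells died; -100 = all dead).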 Activity calls are given as the source filed them. How the source made its calls: active means growth percent below 10; inactive means the rest.

Each compound was assayed on MCF7 breast (assay: NCI-60 one-dose screen, 48 h (100 = growth as untreated, 0 = no growth, -100 = all killed)). Conditions: 10 µM unless noted.

| SMILES | growth |
| --- | --- |
| CC1OC23CCCCC2C(C#N)(C#N)C1(C#N)C(=N)O3 (centres undefined) | -34% [100 µM] (active) |
| C=CC1=C(C)C2=NC1=CC1=NC(=C(CC)/C1=C\O)C=C1N=C3C(=C1C)C(=O)[C@H](C(=O)OC)C3=C1NC(=C2)[C@@H](C)[C@@H]1CCC(=O)O | 16.5% [100 µM] (inactive) and 5.87% [100 µM] (active) |
| Cc1ccc(OC2CC(n3cnc4ncnc(Cl)c43)OC2Oc2ccc(C)cc2)cc1 (centres undefined) | 8.44% [100 µM] (active) and -95.4% [100 µM] (active) |
| CCOc1cc2c(cc1O)/C(=N/NS(=O)(=O)c1ccc(C)cc1)C[C@@H]1[C@@H]2CC[C@]2(C)[C@@H](O)CC[C@@H]12 | -3.96% [100 µM] (active) |
| C=C1C(=O)OC2CC(C)C3(O)CCC(=O)C3(C)CC12 (centres undefined) | 13.7% [100 µM] (inactive) and 3.19% [100 µM] (active) |
| CCCCCC(O)(CCCCC)CCCCCCCCC1=C(O)c2ccccc2C(=O)C1=O | -37.7% [100 µM] (active) and -36.7% [100 µM] (active) |
| O=C1c2ccccc2-c2c1c1ccccc1c(=O)n2CCO | 6.81% [100 µM] (active) and -32.3% [100 µM] (active) |
| CC1CC2(OC2C)C(=O)OC2CCN(C)C/C=C(/COC(=O)C1(C)O)C2=O (centres undefined) | 91.6% [100 µM] (inactive) and 82.5% [100 µM] (inactive) |
| Cc1ccc2c(/C=C/c3ccc(N(C)C)cc3)ccc(C(C)C)cc1-2 | 57.7% [100 µM] (inactive) and 75.6% [100 µM] (inactive) |
